Entries with a potency or affinity are not part of this list.
How the values were obtained:
[1] = test system: Klebsiella pneumoniae; conditions: Concentration 20 uM; ASSAY_TEST Inhibition of Bacterial Growth; detection method Absorption (OD600); MEDIA CAMHB; plate type 384well; NBS; CORNING #3640; time 18 hr
[2] = test system: Candida albicans; conditions: 20 µM
[3] = test system: Cryptococcus neoformans; conditions: Concentration 20 uM; ASSAY_TEST Inhibition of Fungal Growth; detection method Resazurin; Absorption (OD600-OD570); plate type 384well; NBS; CORNING #3640

| Compound | Inhibition [1] [%] | Inhibition [2] [%] | Inhibition [3] [%] |
| --- | --- | --- | --- |
| Cc1[nH]cnc1CN1CCc2c(c3ccccc3n2C)C1=O.Cl [ALOSETRON HYDROCHLORIDE] | 15.86 | 2.6 | -5.48 |
| CNC(=C[N+](=O)[O-])NCCSCc1ccc(CN(C)C)o1.Cl [RANITIDINE HYDROCHLORIDE] | 4.5 | 2.99 | 5.97 |
| O=c1c(O[C@@H]2O[C@H](CO)[C@@H](O)[C@H](O)[C@H]2O)c(-c2ccc(O)c(O)c2)oc2cc(O)cc(O)c12 [ISOQUERCETIN] | 10.08 | 1.9 | 3.22 |
| COc1ccc(C2CNC(=O)C2)cc1OC1CCCC1 (configuration not stated) [ROLIPRAM] | 19.56 | 4.38 | -5.22 |
| C[n+]1ccccc1/C=N/O.[Cl-] [PRALIDOXIME CHLORIDE] | 15.84 | 0.76 | -2.73 |
| CCN(CC)CCOc1ccc(C(=C(Cl)c2ccccc2)c2ccccc2)cc1.O=C(O)CC(O)(CC(=O)O)C(=O)O [CLOMIPHENE CITRATE] | 12.13 | 7.1 | -20.85 |
| C[C@]12C[C@H](O)[C@H]3[C@@H](CCC4=CC(=O)CC[C@@]43C)[C@@H]1CC[C@@H]2C(=O)CO [CORTICOSTERONE] | 17.2 | 2.69 | -3.25 |
| CCOC(=O)N1CCC(=C2c3ccc(Cl)cc3CCc3cccnc32)CC1 [LORATADINE] | 12.62 | 2.41 | -7.17 |
| C=C1/C(=C\C=C2/CCC[C@]3(C)[C@@H]([C@H](C)CCCC(C)(C)O)CC[C@@H]23)C[C@@H](O)C[C@@H]1O [CALCITRIOL] | 21.35 | 2.06 | -8.66 |

Source: ChEMBL document CHEMBL4513141, “CO-ADD screening of NIH (USA) - Clinical Collection” (2021)
